Screening data as filed in PubChem.
An excerpt weighted towards active compounds, which were near 16% of everything screened.
TDP1 cell noCPT = qHTS for Inhibitors of human tyrosyl-DNA phosphodiesterase 1 (TDP1): qHTS in cells in absence of CPT; DT40 Tdp1-/- hTDP1 cells, no CPT, ATP luminescence, 48 h; AID 686978, 2013; Potency, µM (top dose mostly 46.2 µM), for the others: at the highest dose activity change, negative = growth inhibition, most hits filed as inhibitors; 15% of 420,000 active; further: potency means the concentration at half of the fitted maximal effect; on the % scale 0 is the no-effect control and ±100 the full control effect; nearly all actives have a fitted effect of over 55% in size
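Chicken DT40 Tdp1-/- cells stably complemented with human TDP1 were seeded at 400 cells/well with DMSO in place of 20 nM camptothecin. After compound pinning, cells grew at least 48 hr at 37 °C; viability read by CellTiter-Glo luminescence.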
TDP1 block = qHTS Assay for Inhibitors of Tyrosyl-DNA Phosphodiesterase (TDP1); Tyrosyl-DNA phosphodiesterase 1 (Homo sapiens), Q9NUW8; Potency, µM (titrated, usually from 130 µM), inactives show top-dose activity change, negative = inhibition, actives largely listed as inhibitors; recombinant TDP1, AlphaScreen DNA substrate cleavage; 0.28% of 350,000 active; further: potency means the concentration at half of the fitted maximal effect; on the % scale 0 is the no-effect control and ±100 the full control effect; nearly all actives have a fitted effect of over 40% in size
Target sequence (Q9NUW8 whole entry, looked up): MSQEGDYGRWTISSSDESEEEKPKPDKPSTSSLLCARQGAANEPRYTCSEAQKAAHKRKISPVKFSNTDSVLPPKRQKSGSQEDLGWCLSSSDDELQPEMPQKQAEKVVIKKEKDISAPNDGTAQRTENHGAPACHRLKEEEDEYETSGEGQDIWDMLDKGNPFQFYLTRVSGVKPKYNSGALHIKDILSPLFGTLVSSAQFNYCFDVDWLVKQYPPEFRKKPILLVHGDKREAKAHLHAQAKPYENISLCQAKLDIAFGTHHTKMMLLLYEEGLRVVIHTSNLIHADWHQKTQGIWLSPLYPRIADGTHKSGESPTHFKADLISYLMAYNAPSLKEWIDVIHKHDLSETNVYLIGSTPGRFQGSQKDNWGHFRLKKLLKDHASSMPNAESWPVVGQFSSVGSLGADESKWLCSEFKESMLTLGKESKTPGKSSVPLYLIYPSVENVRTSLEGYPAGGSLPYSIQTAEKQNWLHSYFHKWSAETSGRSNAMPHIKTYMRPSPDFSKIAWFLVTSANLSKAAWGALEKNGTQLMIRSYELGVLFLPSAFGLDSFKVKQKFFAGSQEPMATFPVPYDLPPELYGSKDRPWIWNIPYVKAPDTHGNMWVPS
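Steps: enzyme plus compound, 15 min RT; add biotin/phosphotyrosine-FITC oligonucleotide (15 nM final), react 5 min; add donor/acceptor beads (10 ug/ml final), 10 min; read AlphaScreen. Tdp1 at 1 nM final.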
miR-21 act = qHTS Assay for Modulators of miRNAs and/orActivators of miR-21 | HeLa miR-21 FLuc reporter, luciferase, 48 h | 340,000 tested, under 10 active | Potency, µM (top dose mostly 38.3 µM), inactives show at the top dose activity change, positive = activation, hits mostly activators;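 further: % of control where 0% means no effect; miR-21 action dims this reporter so a rising signal means less miR-21 action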
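Compounds were titrated across several concentrations (up to approximately 40 uM) and incubated 48 hours with HeLa miR-21-FLuc reporter cells (miR-21 target sequence downstream of FLuc, endogenous miR-21). Readout was firefly luciferase luminescence after lytic detection reagent.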
TDP1 cell CPT = qHTS for Inhibitors of human tyrosyl-DNA phosphodiesterase 1 (TDP1): qHTS in cells in presence of CPT. chicken DT40 Tdp1-/-;hTDP1 cells + 20 nM CPT, ATP luminescence, 48 h. Potency, µM (highest dose often 46.2 µM), for inactives: top-dose activity change, negative = growth inhibition, actives largely listed as inhibitors. 12% of 420,000 active. AID 686979, 2013; further: potency means the concentration at half of the fitted maximal effect; on the % scale 0 is the no-effect control and ±100 the full control effect; nearly all actives have a fitted effect of over 55% in size
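Chicken DT40 Tdp1-/- cells stably complemented with human TDP1 were seeded at 400 cells/well in medium containing 20 nM camptothecin, exposed to pin-transferred compounds, and grown at 37 °C for at least 48 hr. Viability was read as ATP luminescence.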
uPA generation = qHTS for Inhibitors of Cell Surface uPA Generation. cell surface uPA generation assay, qHTS. Potency, µM (highest dose often 38.3 µM), inactives show at the highest dose activity change, negative = inhibition, usual class: inhibitors. 0.31% of 330,000 active; active means well fitted inhibition curve with a large enough effect; inconclusive means small, poorly fitted or top-dose-only effect; inactive means no such curve, though single readings can be large or run the other way; tested in mouse RAW 264.7 cells; further: potency means the concentration at half of the fitted maximal effect; on the % scale 0 is the no-effect control and ±100 the full control effect; nearly all actives have a fitted effect of over 55% in size
An asterisk follows results filed as active; ? = inconclusive; . = no result given; ! = not active in a repeat; [ ] = another dose, or the depositor's remark. Unless noted, the call rests on the fitted dose curve; in most records, active means well fitted curve in the direction sought with a large enough effect; inconclusive means small, poorly fitted or top-dose-only effect, or another doubt; inactive means no such curve, though single readings can be large; an effect the other way counts as inactive or inconclusive.

SMILES | TDP1 cell noCPT | TDP1 block | miR-21 act | TDP1 cell CPT | uPA generation
CCOC(=O)CN1C(C(=O)c2ccccc2)=C(OC(=O)c2ccccc2)c2ccccc2S1(=O)=O | 25.9µM* | 2.3% | ? | 20.6µM* | .
CN1CCN(c2ccc(S(=O)(=O)N3CCCCC3)cc2NC(=O)c2cccc([N+](=O)[O-])c2)CC1 | -21.4% | 0.0% | -6.1% | -23.5% | ?
CC1CCCC(NCC(O)COC(c2ccc(F)cc2)c2ccc(F)cc2)C1C (stereo not given) | 2.59µM* | 1.2% | ? | 5.17µM* | 3.1%
O=C(NC(=S)Nn1cnnc1)c1cccc(Br)c1 | -5.5% | -0.6% | 1.4% | 1.7% | 0.0%
O=C1c2ccccc2C(=O)N1CCCCON1C(=O)c2ccccc2C1=O | -5.1% | 3.2% | -3.2% | -18.8% | 2.9%
Cc1ccc(-n2c(C)cc(C(=O)CSc3nncs3)c2C)cc1 | 20.6µM* | 9.2% | -2.3% | 10.3µM* | -27.7%
COC(=O)c1ccc(Cn2nnc3c(=O)[nH]c(C4CCCN(S(=O)(=O)c5ccccc5)C4)nc32)cc1 (stereo not given) | ? | 2.4% | 0.2% | ? | 0.4%
O=C(c1cccs1)N1CCN(C2CCCCC2)CC1 | 2.3% | -9.7% | -10.6% | -14.9% | 0.6%
O=C(C[n+]1cc(-c2ccc(Cl)cc2)n2c1CCC2)N1c2ccccc2Sc2ccccc21 | 13µM* | -1.1% | -3.0% | 9.2µM* | -0.4%
COc1ccc(OCCCC(=O)N(CCC2=CCCCC2)c2c(N)n(Cc3ccccc3)c(=O)[nH]c2=O)cc1 | ? | . | . | -1.2% | 1.6%
CCC1Oc2ccccc2N(CC(=O)NCCCN2CCOCC2)C1=O (stereo not given) | -11.1% | . | . | 3.9% | 12.3%
CC1CN(C(=O)COC(=O)c2ccc3ccccc3c2)CC(C)O1 (stereo not given) | 1.2% | . | . | 10.3% | .
COc1ccc(CNC(=O)Cn2c(-c3ccccc3)cc(C(C)=O)c2C)cc1OC | ? | 0.0% | 7.1% | 10.3µM* | .
Cc1nn(Cc2c(F)c(F)c(F)c(F)c2F)c(C)c1NC(=O)c1c([N+](=O)[O-])cnn1C | 11.6µM* | 8.8% | 1.6% | 13µM* | .
Fc1ccc(-c2csc(NC(=S)Nc3ccccc3)n2)cc1 | ? | . | -17.8% | 20.6µM* | 16.4%
O=c1n(Cc2ccc(F)cc2Cl)c2ccccc2c2nc(-c3ccccc3)nn12 | 0.3% | -2.5% | 5.1% | -4.3% | .
CC(=O)c1cc2c(cc1NS(=O)(=O)c1ccccc1)OCO2 | -10.4% | 1.4% | -28.1% | -14.0% | 0.7%
NS(=O)(=O)c1cccc(NC(=O)c2cncc(Br)c2)c1 | 11.3% | . | -1.1% | -7.9% | 1.6%
COc1ccc(NC(=O)c2ccco2)cc1NC(=O)c1cccc(OC(C)C)c1 | 11.6µM* | 10.4% | 11.0% | ? | 3.3%
OC1CCCN(Cc2ccc3c(c2)Cc2ccccc2-3)C1 (stereo not given) | ? | 7.8% | -38.9% | ? | .
O=C1NC(=O)C2(CCCCC2C2CCCCC2)N1 (stereo not given) | -21.8% | . | . | 5.3% | -1.2%
O=C(c1ccc2c(c1)N(Cc1ccccc1F)C(=O)c1ccccc1S2(=O)=O)N1CCN(c2ccccn2)CC1 | 20.6µM* | 4.6% | 24.9% | 25.9µM* | .
CC(=O)NO | 1.68µM*! | 11.0% | . | ? | 15.0%
CCN1CCN(c2nc3c(C)cccn3c(=O)c2/C=C(\C#N)C(=O)NCCCOC)CC1 | 5.7% | . | -4.6% | -4.2% | -11.9%
CN1CCN(S(=O)(=O)c2ccc(NC(=S)NC(=O)C(C)(C)C)cc2)CC1 | ? | -9.6% | -0.1% | -8.7% | -1.1%
Cc1ccnc(SCCn2c(N3CCN(C)CC3)nc3c2c(=O)n(C)c(=O)n3C)n1 | -7.2% | 1.4% | -1.7% | -8.3% | 4.3%
CC1(C)C(C=C(Cl)Cl)C1C(=O)N(Cc1cccc(Cl)c1)C1CCS(=O)(=O)C1 (stereo not given) | -26.7% | 0.0% | 7.0% | -26.3% | -3.6%
COc1cccc(CNC(=O)COc2cc3c(c4oc(=O)cc(C)c24)CCC(C)(C)O3)c1 | 16.4µM* | . | -1.5% | 20.6µM* | -0.8%
